Bioassay records from PubChem BioAssay.
Cardio protect – myocardial damage modulation in H9c2 cells; H9c2 cardiomyocytes, H2O2 injury protection, ATPLite, 2 h; protection from H2O2 cell death, % at 20 µM; 360,000 compounds, 0.63% hits;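 active = compounds giving at least 50% protection of heart cells from peroxide-induced death in the single-dose screen, raw or plate-pattern-corrected value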;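 also: 0% = DMSO wells with peroxide and 100% = DMSO wells without peroxide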
Myeloid diff 2 – compounds promoting myeloid differentiation | ER-HoxA9 myeloid progenitors, lysozyme-GFP differentiation, flow cytometry | calls only at 10 µM | 360,000 compounds, 1% hits | AID 624256;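 active = normalized GFP-positive differentiation at or above the plate's own cutoff, the solvent-only control mean plus 3 SD; inconclusive = no clear call, values can overlap the other calls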;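 also: cells exposed to compound for four days before flow analysis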
ABHD5-PLIN5 inh – blocks binding of human ABHD5 to perilipin-5; Q00G26+Q8WTS1; Split G. princeps luciferase complementation, luminescence, 4 h; inhibition, % at 4 µM; 360,000 compounds, 0.78% hits; AID 602281;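 active = inhibition above the mean inhibition across every tested compound plus 3 SD, cut at about 22% in these data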;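 also: 0% = DMSO only wells and the 100% control is not disclosed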
HGIII-sPLA2 inh – Inhibits HGIII-sPLA2 liposome hydrolysis, primary screen. inhibition, % at 12.2 µM. Q9NZ20. QFRET BODIPY PC-A2 liposome hydrolysis, fluorescence. AID 743126. 370,000 compounds, 0.56% hits;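 active = inhibition above mean plus 3 SD of compounds lying within the high and low control bounds, cut at about 19% in these data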;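 also: 0% = median of test compound wells and 100% = no enzyme DMSO wells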
Target sequence (Q9NZ20 whole entry, looked up): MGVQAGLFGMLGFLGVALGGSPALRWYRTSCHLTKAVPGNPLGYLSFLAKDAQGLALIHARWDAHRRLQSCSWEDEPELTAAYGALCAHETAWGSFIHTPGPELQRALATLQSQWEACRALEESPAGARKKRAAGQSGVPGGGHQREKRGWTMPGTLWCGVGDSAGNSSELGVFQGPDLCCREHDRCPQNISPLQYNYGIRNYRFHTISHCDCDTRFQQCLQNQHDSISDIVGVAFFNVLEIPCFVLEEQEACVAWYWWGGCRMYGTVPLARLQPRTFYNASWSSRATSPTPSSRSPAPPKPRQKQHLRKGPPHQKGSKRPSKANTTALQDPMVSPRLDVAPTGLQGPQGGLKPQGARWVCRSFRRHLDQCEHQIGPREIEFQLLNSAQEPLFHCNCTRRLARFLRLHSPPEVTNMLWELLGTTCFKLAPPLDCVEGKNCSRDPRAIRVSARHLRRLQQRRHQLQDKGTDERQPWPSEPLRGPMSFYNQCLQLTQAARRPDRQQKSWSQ
DAGLB inh – diacylglycerol lipase beta (human) inhibition; HEK293T DAGLB membrane lysate, EnzChek fluorogenic substrate; inhibition, % at 5.17 µM; 340,000 compounds, 0.059% hits; in the data active = inhibition above about 34%;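 also: 0% = enzyme with vehicle and 100% = wells lacking enzyme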
Rtt109 HAT inh – inhibitors of Candida albicans Rtt109/Vps75 histone acetyltransferase | Q5AAJ8 | inhibition, % at 34.9 µM | purified Rtt109/Vps75, ThioGlo CoA-SH fluorescence, 4 h | 330,000 compounds, 0.16% hits;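 active = inhibition of at least 50% in every replicate; inconclusive = best replicate reaches 50% inhibition but some replicates fall short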
The depositor's hits bear a star. Most compounds without a hit are left out; they make up all but 2.9% or so of the library.

Screening COc1ccc(/C=C/C(=O)c2ccccc2)cc1COc1ccc(F)cc1 returned Cardio protect -10, Myeloid diff 2 inactive, ABHD5-PLIN5 inh 22*, HGIII-sPLA2 inh 4, DAGLB inh -16 and Rtt109 HAT inh -12.
Cc1c(C(=O)Nc2ccc(-c3nnc4n3CCCCC4)cc2)oc2c1ccc1ccccc12 was read as Cardio protect 52*, Myeloid diff 2 inactive, ABHD5-PLIN5 inh 6, HGIII-sPLA2 inh -3, DAGLB inh -2 and Rtt109 HAT inh -1.
Screening CC1=NN(C2=NS(=O)(=O)c3ccccc32)C(C)(O)C1 (centres undefined) returned Cardio protect 1, Myeloid diff 2 inactive, ABHD5-PLIN5 inh 14, HGIII-sPLA2 inh 0, DAGLB inh -2 and Rtt109 HAT inh 8.
Screening Cc1[nH]n(-c2cccc3ccccc23)c(=O)c1/C=N/NC(=O)c1cccc([N+](=O)[O-])c1 returned Cardio protect 56*, Myeloid diff 2 inactive, ABHD5-PLIN5 inh -2, HGIII-sPLA2 inh 1, DAGLB inh 9 and Rtt109 HAT inh -1.
Cc1ccc(/C=C2\SC(=S)N(C(Cc3ccccc3)C(=O)O)C2=O)cc1 (centres undefined) was read as Cardio protect -1, Myeloid diff 2 inactive, ABHD5-PLIN5 inh -5, HGIII-sPLA2 inh -4, DAGLB inh 17 and Rtt109 HAT inh 62*.
`O=C(Nc1ccc(-c2nc3cccnc3s2)cc1)c1ccco1` gave Cardio protect 6, Myeloid diff 2 inactive, ABHD5-PLIN5 inh -1, HGIII-sPLA2 inh -12, DAGLB inh 3 and Rtt109 HAT inh 1.
COc1cc(CNCC(C)C)c(Br)cc1OCC(=O)NCc1ccccc1 was read as Cardio protect 4, Myeloid diff 2 inactive, ABHD5-PLIN5 inh 3, HGIII-sPLA2 inh -8, DAGLB inh 1 and Rtt109 HAT inh 4.
`Cc1ccc(C(=O)NNC(=O)CCOc2cccc(C)c2)cc1` gave Cardio protect 3, Myeloid diff 2 inactive, ABHD5-PLIN5 inh -1, HGIII-sPLA2 inh -3, DAGLB inh 0 and Rtt109 HAT inh -5.
Screening C(=N\NC1=Nc2cccc3cccc1c23)/c1ccccc1 returned Cardio protect -15, Myeloid diff 2 inactive, ABHD5-PLIN5 inh 0, HGIII-sPLA2 inh -10, DAGLB inh -5 and Rtt109 HAT inh -1.
Screening COc1ccc(NC(=O)c2cc(-c3sc(NC(=O)c4ccccc4)nc3C)n(Cc3ccccc3)n2)cc1 returned Myeloid diff 2 inactive, ABHD5-PLIN5 inh 7 and HGIII-sPLA2 inh -5.
For CCOC(=O)C1CN(S(=O)(=O)c2ccc(Cl)cc2)c2cc(S(=O)(=O)CC)ccc2O1 (centres undefined) the results were Cardio protect 10, Myeloid diff 2 inactive, ABHD5-PLIN5 inh 2, HGIII-sPLA2 inh 3 and Rtt109 HAT inh -4.
For CCCn1c(=O)c2ccccc2n2c(SCCOc3ccc(Cl)cc3)nnc12 the results were Cardio protect -3, Myeloid diff 2 inactive, ABHD5-PLIN5 inh 0, HGIII-sPLA2 inh 8, DAGLB inh -3 and Rtt109 HAT inh 4.
COc1ccc(NC(=O)CSCC(=O)NCc2cccc(C(F)(F)F)c2)cc1 was read as Cardio protect -7, Myeloid diff 2 inactive, ABHD5-PLIN5 inh 9, HGIII-sPLA2 inh -8, DAGLB inh -3 and Rtt109 HAT inh -4.
CC1(C)c2ccccc2N2CCC(=O)NC21/C=C/c1ccco1 (centres undefined) was read as Cardio protect 1, Myeloid diff 2 inactive, ABHD5-PLIN5 inh 21, HGIII-sPLA2 inh -2, DAGLB inh 1 and Rtt109 HAT inh 12.
`O=C(NCc1cc(C(F)(F)F)ccc1Cl)c1cccc2c1C(=O)c1ccc(N3CCOCC3)cc1S2(=O)=O` gave Cardio protect -17, Myeloid diff 2 active, ABHD5-PLIN5 inh -1, HGIII-sPLA2 inh 6, DAGLB inh 0 and Rtt109 HAT inh -3.
`O=C(Nc1nc(-c2ccccn2)cs1)c1ccc(F)c(S(=O)(=O)N2CCOCC2)c1` gave Cardio protect 65*, Myeloid diff 2 inconclusive, ABHD5-PLIN5 inh -10, HGIII-sPLA2 inh -7, DAGLB inh 2 and Rtt109 HAT inh -2.
Screening CN1/C(=C\C(=S)NC(=O)c2cccc(Br)c2)C(C)(C)c2ccccc21 returned Cardio protect -15, Myeloid diff 2 active, ABHD5-PLIN5 inh -11, HGIII-sPLA2 inh 12, DAGLB inh 16 and Rtt109 HAT inh -5.
For COc1cccc(-c2cnc3c(NC=O)cc(-c4cccc(NC(C)=O)c4)cn23)c1 the results were Cardio protect 64*, Myeloid diff 2 inactive, ABHD5-PLIN5 inh -3 and HGIII-sPLA2 inh 4.
